Reference: PubChem BioAssay (NCATS)
Records with an inconclusive call do not appear. Active and inactive are the calls of the source. Unless noted, calls follow the shape of the dose curve; as a rule, active = well fitted curve in the direction sought with a large enough effect; inconclusive = small, poorly fitted or top-dose-only effect, or another doubt; inactive = no such curve, though single readings can be large; an effect the other way counts as inactive or inconclusive.

What was measured:
[1] = target: Glutaminase kidney isoform, mitochondrial (Homo sapiens) (UniProt O94925); test: qHTS for Inhibitors of Glutaminase (GLS): LOPAC Validation (AID 624146); also: nearly all actives have a fitted effect of over 60% in size; also: potency is read from the fitted curve at half-maximal effect
In short: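 hKGA in 45 mM KH2PO4 pH 8.2, 0.02% Tween-20 with pin-transferred compounds; 1 mM L-glutamine (stock) plus glutamate oxidase/HRP/Amplex Red coupling added. Fluorescence read initially and after 30 min at RT.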

[2] = qHTS of Trypanosoma Brucei Inhibitors: LOPAC Validation (AID 624147); also: 0% is about no effect
In short: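 Luminescence from Kinase-Glo Plus, added after a 45-minute room-temperature reaction, served as the end-point read-out. The enzyme and substrate were preincubated with compound before ADP (130 uM final) initiated turnover. Concentration-effect curves came from normalized qHTS data.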

[3] = target: Glucagon-like peptide 1 receptor (Homo sapiens) (UniProt P43220); test: qHTS of GLP-1 Receptor Agonists: LOPAC Validation (AID 624148);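 also: 0% is about no effect; higher luminescence signal means agonism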
In short: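 HEK293 cells stably co-expressing GLP-1R and a cAMP-responsive luciferase reporter, plated 12 hours before compound, then incubated 4-6 hr at 37 deg C. Luminescence read 12 min after detection reagent.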

[4] = qHTS of Nrf2 Activators: LOPAC Validation (AID 624149); also: 0% is about no effect
In short: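 AREc32_Fluc cells, 1000/well, OPTI-MEM + 5% FBS, o/n 37 deg C 5% CO2; compound pin-transfer, 24 hr 37 deg C; Steady-Glo 30 min RT, luminescence read.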

[5] = HTS Assay for Allosteric Antagonists of the Human D2 Dopamine Receptor: Hit Validation in HTRF (AID 624455); also: % is scaled to controls: 0 for no effect and ±100 for the full control effect
In short: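 HTRF read-out; cells stably expressing D1 receptor; hits scored for inhibition of D1-mediated response. Primary screen: calcium flux, force-coupled inducible Hek293 Trex D2 line, antagonism vs EC80 dopamine.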

[6] = target: Voltage-gated inwardly rectifying potassium channel KCNH2 (Homo sapiens) (UniProt Q12809); test: qHTS Assay for Small Molecule Inhibitors of the Human hERG Channel Activity (AID 588834);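 also: top concentration of the series differs between compounds; % is scaled to controls: 0 for no effect and ±100 for the full control effect; lower thallium flux fluorescence means stronger hERG block; nearly all actives have a fitted effect of over 50% in size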
In short: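 Homogeneous FluxOR thallium flux assay using hERG-expressing U2OS cells (BacMam). Compound treatment about 10 minutes preceded stimulation; reduced fluorescence taken as channel block.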

[7] = qHTS assay for small molecule activators of the p53 signaling pathway (AID 651743; active = well fitted activation curve with a large enough effect in the signal ratio, not every such curve was filed as active; the % refers to the signal ratio; also: series mostly up to about 92 µM; % of control where 0% means no effect); settings: HCT-116 p53RE-bla, beta-lactamase FRET ratio, 16 h; hits give high values
In short: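 Reporter: beta-lactamase driven by p53 response elements, stably integrated in HCT-116 cells. Cells seeded at 4,000/well, 5 h preincubation, compound (DMSO) 16 h at 37 C; B/G FRET substrate 2 h RT; fluorescence intensity read.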

[8] = qHTS assay for small molecule activators of the nuclear factor-kappa B (NF-kB) signaling pathway (AID 651749; active = well fitted activation curve with a large enough effect in the signal ratio; the % refers to the signal ratio; also: series mostly up to about 77 µM; % of control where 0% means no effect); settings: NF-kB-bla ME-180 cells, beta-lactamase FRET ratio, 16 h; hits give high values
In short: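 NF-kB-bla ME-180 cells, 2,000/well; 23 nL compound or DMSO pinned; 16 hr, 37C/5% CO2; beta-lactamase FRET read-out.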

[9] = qHTS assay for environmental chemicals that activate the Aryl hydrocarbon Receptor (AhR) signaling pathway (AID 651777); settings: 1A2-DRE human hepatoma cells, luciferase, 24 h; hits give high values; also: % of control where 0% means no effect; nearly all actives have a fitted effect of over 15% in size
In short: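 Luminescence read-out: One-Glo added for 30 min at RT after 24 hr compound treatment (37 C, 5% CO2) of human hepatoma cells expressing a DRE/CYP1A2 promoter–luciferase reporter; increased signal indicates AhR activation.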

[10] = target: Peroxisome proliferator-activated receptor alpha (Homo sapiens) (UniProt Q07869); test: qHTS assay for small molecule agonists of the peroxisome proliferator-activated receptor alpha (PPARalpha) signaling pathway (AID 651778); settings: PathHunter PPARalpha complementation, chemiluminescence, 6 h; max response: hits give high values; also: potency is read from the fitted curve at half-maximal effect
In short: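 Enzyme-fragment complementation assay in which ligand-bound PPARalpha translocates and forms an active enzyme that generates chemiluminescence. Cells were plated overnight, exposed to compound for 6 hr at 37 C, and then given detection reagent for 60 min at room temperature.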

[11] = target: Luciferin 4-monooxygenase (Photinus pyralis) (UniProt P08659); test: Biochemical firefly luciferase enzyme assay for NPC (AID 624030);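 also: purified P. pyralis luciferase at 10 nM with luciferin and ATP substrate; series mostly up to about 59 µM; 0% = DMSO and -100% = full luciferase inhibition by PTC124 control; nearly all actives have a fitted effect of over 70% in size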
In short: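 Purified P. pyralis luciferase at 10 nM in 50 mM Tris Acetate (final), luminescence read within 5 minutes of enzyme addition to compounds. Activity normalised to PTC124 versus DMSO; concentration-response curves classed by r2, magnitude and activity.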

[12] = S16 Schwann cell viability assay (CellTiter-Glo assay) (AID 624031);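 also: cellular ATP luminescence as a viability measure; series mostly up to about 58 µM; plate controls were DMSO-treated cells for no effect and cell-free wells for full effect; nearly all actives have a fitted effect of over 70% in size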
In short: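 Untransfected S16 rat Schwann cells; compound 24 h, 37 °C/5% CO2; CellTiter-Glo ATP luminescence. % activity vs no-cell wells and DMSO controls (0%); concentration-effect curves classed by r2, response magnitude, activity.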

[13] = S16 Schwann cell PMP22 intronic element firefly luciferase assay (AID 624032);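 also: series mostly up to about 58 µM; plate controls were DMSO for no effect and PTC124 positive control mean for full effect; nearly all actives have a fitted effect of over 30% in size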
In short: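 Rat S16 Schwann cells stably carrying firefly luciferase driven by a PMP22 intronic element, in 10% FBS, treated 24 h at 37 C. ONE-Glo luminescence normalized to PTC124 control and DMSO (0%); curves classed by r2, magnitude and activity.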

[14] = S16 Schwann cell PMP22 intronic element beta-lactamase assay (AID 624044; calls by dose curve;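 also: 0% = DMSO and -100% = potassium clavulanate positive control; nearly all actives have a fitted effect of over 15% in size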)
In short: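 Beta-lactamase reporter under a PMP22 intronic regulatory element in stable S16 rat Schwann cells; 24 h compound exposure. 460 nm blue signal normalized between DMSO (0%) and potassium clavulanate, with 535 nm FRET tracking viability; curves classed by r2 and response.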

Glucagon-like peptide 1 receptor (Homo sapiens), sequence (P43220 whole entry, looked up): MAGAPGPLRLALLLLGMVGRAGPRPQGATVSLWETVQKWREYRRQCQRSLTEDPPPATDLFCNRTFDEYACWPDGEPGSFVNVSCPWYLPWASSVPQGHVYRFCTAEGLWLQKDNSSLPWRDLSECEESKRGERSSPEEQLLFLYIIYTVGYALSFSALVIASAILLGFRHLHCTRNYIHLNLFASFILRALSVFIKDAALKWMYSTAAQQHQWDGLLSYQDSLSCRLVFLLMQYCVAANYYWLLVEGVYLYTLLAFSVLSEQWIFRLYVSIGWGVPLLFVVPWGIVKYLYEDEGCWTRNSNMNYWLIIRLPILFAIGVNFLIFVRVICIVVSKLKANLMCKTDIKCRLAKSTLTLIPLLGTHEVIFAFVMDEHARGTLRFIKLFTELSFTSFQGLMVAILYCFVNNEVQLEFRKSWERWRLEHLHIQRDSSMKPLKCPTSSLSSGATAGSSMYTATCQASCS
Glutaminase kidney isoform, mitochondrial (Homo sapiens), sequence (O94925 whole entry, looked up, canonical isoform): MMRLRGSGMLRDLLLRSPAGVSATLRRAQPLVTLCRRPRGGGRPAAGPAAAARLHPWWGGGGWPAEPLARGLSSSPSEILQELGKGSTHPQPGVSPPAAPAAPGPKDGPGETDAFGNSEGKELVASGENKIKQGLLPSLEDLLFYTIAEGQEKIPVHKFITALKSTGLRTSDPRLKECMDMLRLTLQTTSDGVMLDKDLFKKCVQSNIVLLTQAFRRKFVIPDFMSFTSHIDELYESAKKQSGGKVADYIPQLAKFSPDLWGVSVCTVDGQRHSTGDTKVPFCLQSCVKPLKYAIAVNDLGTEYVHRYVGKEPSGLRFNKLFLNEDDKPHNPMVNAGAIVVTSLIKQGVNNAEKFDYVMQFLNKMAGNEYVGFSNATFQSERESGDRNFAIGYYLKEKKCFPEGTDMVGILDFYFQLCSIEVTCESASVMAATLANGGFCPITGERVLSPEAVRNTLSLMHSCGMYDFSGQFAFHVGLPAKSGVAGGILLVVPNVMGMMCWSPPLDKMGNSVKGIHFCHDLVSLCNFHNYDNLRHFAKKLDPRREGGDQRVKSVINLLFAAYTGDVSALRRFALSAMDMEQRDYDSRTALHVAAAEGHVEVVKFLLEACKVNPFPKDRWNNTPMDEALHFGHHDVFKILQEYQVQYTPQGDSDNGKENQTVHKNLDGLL
Voltage-gated inwardly rectifying potassium channel KCNH2 (Homo sapiens), sequence (Q12809 whole entry, looked up): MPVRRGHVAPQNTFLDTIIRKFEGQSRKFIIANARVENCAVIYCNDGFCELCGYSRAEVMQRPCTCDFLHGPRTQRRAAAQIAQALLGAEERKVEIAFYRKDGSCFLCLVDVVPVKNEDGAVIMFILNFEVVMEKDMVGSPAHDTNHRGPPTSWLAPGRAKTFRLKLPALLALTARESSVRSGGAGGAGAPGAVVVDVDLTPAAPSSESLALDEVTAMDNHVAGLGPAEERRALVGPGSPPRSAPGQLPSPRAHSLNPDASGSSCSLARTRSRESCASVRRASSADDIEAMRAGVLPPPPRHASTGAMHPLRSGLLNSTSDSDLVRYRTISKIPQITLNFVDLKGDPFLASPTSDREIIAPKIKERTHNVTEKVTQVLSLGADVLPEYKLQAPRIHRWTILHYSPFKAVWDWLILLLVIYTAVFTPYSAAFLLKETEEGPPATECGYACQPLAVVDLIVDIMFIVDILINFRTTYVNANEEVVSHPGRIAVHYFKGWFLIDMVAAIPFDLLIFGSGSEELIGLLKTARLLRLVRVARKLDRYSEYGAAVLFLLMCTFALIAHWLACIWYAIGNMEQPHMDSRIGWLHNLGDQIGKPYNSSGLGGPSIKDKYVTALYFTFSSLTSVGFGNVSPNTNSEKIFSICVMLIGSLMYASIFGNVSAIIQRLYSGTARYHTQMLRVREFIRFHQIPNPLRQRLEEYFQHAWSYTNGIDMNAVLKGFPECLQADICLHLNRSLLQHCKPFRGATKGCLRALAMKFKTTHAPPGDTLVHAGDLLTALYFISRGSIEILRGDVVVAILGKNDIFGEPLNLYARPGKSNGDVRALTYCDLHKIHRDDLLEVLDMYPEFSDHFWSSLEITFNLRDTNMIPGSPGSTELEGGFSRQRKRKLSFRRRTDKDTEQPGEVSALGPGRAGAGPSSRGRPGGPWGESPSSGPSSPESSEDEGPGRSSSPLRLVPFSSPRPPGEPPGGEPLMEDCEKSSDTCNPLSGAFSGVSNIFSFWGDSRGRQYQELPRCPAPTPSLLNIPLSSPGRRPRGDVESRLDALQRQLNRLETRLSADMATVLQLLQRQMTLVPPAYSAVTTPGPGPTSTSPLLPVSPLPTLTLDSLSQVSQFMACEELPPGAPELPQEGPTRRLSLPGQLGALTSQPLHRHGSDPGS
Peroxisome proliferator-activated receptor alpha (Homo sapiens), sequence (Q07869 whole entry, looked up, the tested form may be a part): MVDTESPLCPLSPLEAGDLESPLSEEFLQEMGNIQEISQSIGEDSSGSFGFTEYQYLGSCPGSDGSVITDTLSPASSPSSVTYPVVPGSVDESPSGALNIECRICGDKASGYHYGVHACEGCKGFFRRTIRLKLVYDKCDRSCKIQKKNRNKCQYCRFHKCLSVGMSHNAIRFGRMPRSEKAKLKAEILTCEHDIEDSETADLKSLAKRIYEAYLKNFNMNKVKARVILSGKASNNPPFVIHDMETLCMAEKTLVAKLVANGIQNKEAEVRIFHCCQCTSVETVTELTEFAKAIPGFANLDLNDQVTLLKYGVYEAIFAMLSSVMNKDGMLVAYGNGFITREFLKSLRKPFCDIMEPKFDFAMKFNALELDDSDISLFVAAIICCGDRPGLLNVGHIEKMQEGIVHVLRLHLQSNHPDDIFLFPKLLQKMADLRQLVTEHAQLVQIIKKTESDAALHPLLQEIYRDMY
Luciferin 4-monooxygenase (Photinus pyralis), sequence (P08659 whole entry, looked up): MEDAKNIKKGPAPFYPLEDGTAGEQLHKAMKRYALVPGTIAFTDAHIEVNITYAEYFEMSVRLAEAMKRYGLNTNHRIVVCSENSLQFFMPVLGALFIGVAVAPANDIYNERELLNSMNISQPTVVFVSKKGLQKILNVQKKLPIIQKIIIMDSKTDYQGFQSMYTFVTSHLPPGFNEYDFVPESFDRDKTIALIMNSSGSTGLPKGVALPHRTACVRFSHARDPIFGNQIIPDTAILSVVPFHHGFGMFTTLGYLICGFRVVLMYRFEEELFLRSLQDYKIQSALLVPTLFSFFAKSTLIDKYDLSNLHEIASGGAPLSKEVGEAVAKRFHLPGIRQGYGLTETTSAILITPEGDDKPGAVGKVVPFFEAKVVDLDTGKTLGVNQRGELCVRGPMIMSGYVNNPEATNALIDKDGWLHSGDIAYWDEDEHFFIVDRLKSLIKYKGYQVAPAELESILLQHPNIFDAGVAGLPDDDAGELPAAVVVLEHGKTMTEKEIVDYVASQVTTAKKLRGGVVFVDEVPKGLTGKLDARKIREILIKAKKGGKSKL

Nc1nc2c(nc(Br)n2C2OC3COP(=O)(O)O[C@@H]3C2O)c(=O)[nH]1 (stereo partly specified)
inactive: Potency [1] | Potency [2] | Potency [3] | Potency [4]

Oc1ccc(/C=C/c2ccc(/C=C/c3ccc(O)cc3)c(Br)c2)cc1
active: Potency [1] 7.08 µM
inactive: Potency [2] | Potency [3] | Potency [4] | Potency [5]

Cc1nc2c(OCc3ccccc3)cccn2c1CC#N
inactive: Potency [6] | Potency [2] | Potency [3] | Potency [5]

COc1ccc2c(c1)c(CC(=O)O)c(C)n2Cc1ccc(Cl)cc1
inactive: Potency [6] | Potency [2] | Potency [3] | Potency [4] | Potency [5]

Nc1ncnc2c1nc(Sc1ccc(Cl)cc1)n2[C@H]1OC2COP(=O)(O)O[C@@H]2C1O (stereo partly specified)
inactive: Potency [1] | Potency [2] | Potency [3] | Potency [4]

O=C1Nc2ccc(I)cc2/C1=C/c1cc(Br)c(O)c(Br)c1
inactive: Potency [1] | Potency [2] | Potency [3] | Potency [4]

NC(Cc1cccc(-c2ccccc2CP(=O)(O)O)c1)C(=O)O (stereo unspecified)
inactive: Potency [1] | Potency [2] | Potency [3] | Potency [4] | Potency [5]

NCC(O)C1CCCCCCC1 (stereo unspecified)
inactive: Potency [1] | Potency [2] | Potency [3] | Potency [4]

O=C(O)Cc1ccc(O)c(O)c1
inactive: Potency [6] | Potency [3] | Potency [4] | Potency [5]

COc1cc(/C=C(\C#N)C(=O)Nc2nnc(C(F)(F)F)s2)ccc1OCc1ccc(C(F)(F)F)cc1C(F)(F)F
inactive: Potency [1] | Potency [2] | Potency [3] | Potency [4] | Potency [5]

CSc1nc(N)c2ncn([C@@H]3O[C@H](COP(=O)(O)OP(=O)(O)O)C(O)[C@H]3O)c2n1 (stereo partly specified)
inactive: Potency [1] | Potency [2] | Potency [3] | Potency [4]

Cc1cccc(C)c1OCC(N)C(C)C (stereo unspecified)
inactive: Potency [1] | Potency [2] | Potency [3] | Potency [4] | Potency [5]

C=CCN1CCc2cc(O)c(O)cc2C(c2ccccc2)C1 (stereo unspecified)
inactive: Potency [1] | Potency [2] | Potency [3] | Potency [4]

N[C@H](C(=O)O)[C@H](Cc1ccccc1)C(=O)O
inactive: Potency [1] | Potency [2] | Potency [3]

CCCCCCCCCCCCCCSCC(=O)O
inactive: Potency [6] | Potency [2] | Potency [3] | Potency [4] | Potency [5] | activation [7] 1.79% | activation [8] 3.35% | activation [9] 0.376%
active: Potency [10] 10 µM

COc1cc(CNC(=O)CCCCCCC(C)C)ccc1O
inactive: Potency [2] | Potency [3] | Potency [4] | Potency [5]
active: Potency [1] 3.16 µM

c1ccc(C2CN3CCSC3=N2)cc1 (stereo unspecified)
inactive: outcome [11] | outcome [12] | outcome [13] | outcome [14] | Potency [1] | Potency [2] | Potency [3] | Potency [4] | Potency [5]

Brc1c(Br)c(Br)c2[nH]cnc2c1Br
inactive: Potency [1] | Potency [2] | Potency [3] | Potency [4]

COc1cc(N)c(Cl)cc1C(=O)OCCN1CCCCC1
inactive: Potency [1] | Potency [2] | Potency [3] | Potency [4] | Potency [5]

N#CC(C#N)=C(N)/C(C#N)=C/c1ccc(O)cc1
inactive: Potency [6] | Potency [2] | Potency [3] | Potency [5]

O[Si](CCCN1CCCCC1)(c1ccc(F)cc1)C1CCCCC1 (stereo unspecified)
inactive: Potency [1] | Potency [2] | Potency [3] | Potency [4] | Potency [5]

CCc1ccc2c(-c3cccc(Cl)c3)nc(=O)n(CC)c2n1
inactive: Potency [1] | Potency [2] | Potency [3] | Potency [4] | Potency [5]

CC(C)(CO)Cc1cc(C(C)(C)C)c(O)c(C(C)(C)C)c1
active: Potency [1] 1.78 µM
inactive: Potency [2] | Potency [3] | Potency [4] | Potency [5]

CCCCCCC(=O)OC1CC(C)(C)NC(C)(C)C1
inactive: Potency [1] | Potency [2] | Potency [3] | Potency [4] | Potency [5]

c1ccc(C(NCCNC(c2ccccc2)c2ccccc2)c2ccccc2)cc1
inactive: Potency [1] | Potency [2] | Potency [3] | Potency [4] | Potency [5]

c1ccc2c(c1)CCC[C@H]2Nc1nc2ccccc2[nH]1
inactive: Potency [1] | Potency [2] | Potency [3] | Potency [4] | Potency [5]

OC[C@H]1O[C@H](n2cnc3c(N[C@H]4CCC[C@@H]4O)ncnc32)[C@H](O)[C@@H]1O
inactive: Potency [1] | Potency [2] | Potency [3] | Potency [4] | Potency [5]

CCCn1c(=O)c(C)cn2nc(N)nc12
inactive: Potency [1] | Potency [2] | Potency [3] | Potency [4] | Potency [5]

OC1(c2ccc(Cl)cc2)CCN(Cc2c[nH]c3ccccc23)CC1
inactive: Potency [1] | Potency [2] | Potency [3] | Potency [4] | Potency [5]

NC(=O)CNCCC(c1ccccc1)c1ccccc1
inactive: Potency [1] | Potency [2] | Potency [3] | Potency [4] | Potency [5]

CNCCc1cnc(CCC(c2ccccc2)c2ccccc2)[nH]1
inactive: Potency [1] | Potency [2] | Potency [3] | Potency [4] | Potency [5]

CC1CCN(CC[C@H]2CCCN2S(=O)(=O)c2cccc(O)c2)CC1
inactive: Potency [1] | Potency [2] | Potency [3] | Potency [4] | Potency [5]
